# Assay outcomes: PubChem BioAssay, Broad Institute
# aSyn 5UTR act: Activators via SNCA 5'UTR binding, MLPCN. alpha-synuclein 5'UTR reporter, activators screen. activity score, % (tested at 7.5 µM), hits read low. 300,000 tested, 7.1% active. AID 1814, 2009; in the data active = activity score below about -60%
# An asterisk follows results filed as active. These entries were drawn from the full list.
SMILES,aSyn 5UTR act
Cn1cccc1-c1nc2ccc([N+](=O)[O-])cc2[nH]1,-175.0*
Fc1ccc(CSc2nc3ccccc3[nH]2)cc1,-155.2*
CCCCCCC(=O)c1c(C)[nH]c(C(=O)OCC)c1C,-113.5*
COc1ccc(OCc2cc(C(=O)NC(C)Cc3cnccn3)no2)c(Cl)c1 (configuration not stated),-143.8*
Cc1ccc(O)c(N=Nc2ccc(S(=O)(=O)N3CCCC3)cc2)c1,-70.2*
Cc1cccc(N(C)S(=O)(=O)c2ccc(-c3cnc(C4CC4)o3)cc2)c1,97.4
COc1ncnc2c1oc1ccccc12,-71.0*
COc1ccc(-c2csc(NC(=O)COC(=O)C3=COCCO3)n2)cc1,-128.2*
c1ccc(-c2noc(CN3CCOCC3)n2)cc1,-62.6*
O=C(NC(=S)Nc1cnc2ccccc2c1)c1ccccc1,-171.1*
C/C(=N\Nc1ccc([N+](=O)[O-])cc1)c1ccc2c(c1)OCO2,-118.5*
Cc1ccc(N/C=C/c2onc(C)c2[N+](=O)[O-])cc1,-133.6*
Cc1cc(C)c(C(=O)CN2C(=O)NC3(CCCCC3)C2=O)cc1C,-73.2*
CSc1ccc(CNc2ccc(C)cc2)cc1,-149.4*
CC(C)(C)C(=O)Nc1ccc(N=Nc2ccccc2)cc1,79.4
Oc1ccc(C2C(c3ccccc3)=NN=C(c3ccccc3F)N2O)c(O)c1 (configuration not stated),-91.4*
O=C(/C=C/c1ccc(-c2ccccc2[N+](=O)[O-])o1)c1ccco1,-135.9*
CCCCNC(=O)CCC(=O)Nc1ccc2nc(N3CCOCC3)cc(C)c2c1,-86.5*
Cc1ccc2oc(-c3cccc(NC(=O)c4ccc(Br)o4)c3)nc2c1,-93.7*
Nc1c(-c2ccc(Cl)cc2)cnn1-c1cccc(C(F)(F)F)c1,-101.8*
Cc1cc(-c2nnc(SCC(=O)Nc3ccccc3C(F)(F)F)o2)c(C)n1-c1ccccc1,-68.7*
Cc1ccc(/C(N)=N/OC(=O)CCc2ccccc2)cc1,-129.4*
CC(C)(C)N1C(=O)c2ccc(C(=O)Nc3ccc(O)cc3)cc2C1=O,-87.2*
C(/C=C/c1ccccc1)=N/N1CCN(c2ccccc2)CC1,-136.4*
CCOc1ccc(-c2cc(C(=O)O)c3ccccc3n2)cc1,-83.1*
SMILES,aSyn 5UTR act
COC(=O)c1c(C)[nH]c(C(=O)CSc2ccc(Cl)cc2)c1C,-133.5*
Cn1c(=O)oc2cc(S(=O)(=O)N3CCCC(C(=O)NC4CCCc5ccccc54)C3)ccc21 (configuration not stated),63.1
CCC(C)N1C(=O)S/C(=C/c2ccc(N3CCOCC3)cc2C)C1=O (configuration not stated),-166.7*
O=C(Nc1ccc2oc(-c3ccccc3)nc2c1)C1CCCO1 (configuration not stated),-161.9*
O=C(C1CCCN1S(=O)(=O)c1cccc2nsnc12)N1CCN(c2ccccc2)CC1 (configuration not stated),-62.8*
COc1ccccc1CNC(=O)Cc1ccccc1,-76.8*
c1ccc(C2Oc3ccccc3C3CC(c4cccs4)=NN32)cc1 (configuration not stated),-164.4*
O=C(/C=C/c1cccc([N+](=O)[O-])c1)Nc1ccc(Cl)cn1,-92.0*
Nc1cc(N)nc(SCCOc2ccccc2)n1,-69.4*
O=C(Nc1ccc(N2CCCCCC2)cc1)c1ccccc1Cl,-252.4*
Oc1ccccc1-c1nnc(COc2ccccc2)o1,-87.9*
CCOc1ccc(C(=O)O/N=C(\N)c2ccccn2)cc1OCC,-102.6*
Cc1cc(C)c(-c2csc(NC(=O)/C=C/c3cccs3)n2)c(C)c1,38.4
Cc1cc(C)n2c(Br)c(CSc3nc4ccccc4s3)nc2n1,-79.2*
O=C(NC(=S)Nc1ccccc1F)c1ccc(Br)o1,-65.5*
O=c1oc2ccccc2cc1-c1nnc(NCc2ccco2)s1,-131.4*
O=C(Nc1cccc([N+](=O)[O-])c1)Nc1ccc2c(c1)CCC2,-105.0*
Clc1ccc(-c2cnc3ccccc3n2)cc1,-208.0*
COc1ccc2nc(N3CCCC3)c(C#N)cc2c1,-105.2*
COC(=O)c1cc2c(s1)-c1ccc(OC)cc1CC2,-211.7*
O=C(CN1CCOCC1)Nc1nc2ccc([N+](=O)[O-])cc2s1,-62.3*
O=C(Cc1c(Cl)cccc1Cl)OCc1ccccn1,-123.8*
Cc1ccc(Cn2ccc(NC(=O)c3noc4c3CCCC4)n2)cc1,-110.7*
CCN(CCn1cccn1)Cc1cn[nH]c1-c1ccc(-c2ccccc2)cc1,-66.9*
CC1=NN(c2ccc(C(=O)O)cc2)C(=O)/C1=C/c1ccc(-c2ccccc2F)o1,-88.1*
SMILES,aSyn 5UTR act
COc1ccc(C2=NOC(CNC(=S)N3CCOCC3)C2)cc1 (configuration not stated),-132.0*
COC(=O)c1ccccc1NC(=O)c1ccc2c(c1)OCCCO2,-84.9*
CC(=O)CCC(=O)NCCc1ccccc1F,-63.5*
O=c1nc2c(O)cccn2c2c1c(=O)[nH]c1ccccc12,-66.2*
O=C1c2ccccc2C(=O)C1c1ccnc2ccccc12,88.8
Oc1ccccc1/C=C/c1noc(-c2ccccc2O)n1,-218.0*
Cc1noc(/C=C/c2ccccn2)c1[N+](=O)[O-],-211.4*
O=C(Nc1ccc2nc3n(c(=O)c2c1)CCCCC3)c1c(F)ccc([N+](=O)[O-])c1F,84.9
CC(=O)Oc1ccc2cc(-c3nc4ccccc4n3C)c(=O)oc2c1,-225.7*
O=C(/C(C=Nc1ccc(Br)cc1)=C(/O)c1ccco1)C(F)(F)F,-175.1*
O=C(N/N=C(\Cc1ncc[nH]1)c1ccccc1)c1ccccc1,74.2
O=C(Nc1ccc2oc(-c3cccc(F)c3)nc2c1)c1ccccc1F,-119.7*
Cc1ccc(C(=O)CC(=O)c2ccc(C(C)(C)C)cc2)cc1,-112.8*
Cc1ccc(-n2c(C)cc(C(=O)COC(=O)c3c(C)noc3C)c2C)cc1,-199.2*
COc1ccc(/C=C/C(=O)c2ccc(OC)cc2OC)cc1,-114.3*
COc1ccc(NC(=O)C=C(C)C)cc1Cl,-122.2*
Cc1ccc(NC(=O)N2CCCCCC2)cc1C,-90.2*
CCOc1ccc(/C=C2/SC(=O)NC2=S)cc1,-94.8*
Cc1ccc(Nc2n[nH]c(C)c2[N+](=O)[O-])cc1,-221.4*
Cc1ccc(C)c(CNC(=O)Nc2ccccc2)c1,-146.6*
Cc1ccc(/C=N\Nc2nc3ccc(Cl)cc3[nH]2)o1,-192.3*
COc1cc(SC)ccc1C(=O)Nc1ccc2c(c1)CCC2,-118.8*
CC(=O)CSc1ncnc2c1cnn2-c1ccccc1,-157.2*
CCN(Cc1ccccc1)c1ccc(/C=C(\C#N)c2ccccn2)cc1,-137.1*
Cc1cc(C)c2sc(N(CCCN(C)C)C(=O)c3ccc(S(=O)(=O)N(C)C4CCCCC4)cc3)nc2c1,53.3
SMILES,aSyn 5UTR act
C/C(=N\NC(=O)c1cccc(Br)c1)c1ccccn1,108.3
COc1ccc(C)cc1NC(=O)c1cc2ccccc2o1,-146.8*
C=CCc1c(C)[nH]c2ccc(C)cc2c1=O,-85.7*
Nc1nonc1-n1nnc(C(=O)N/N=C/C=C/c2ccccc2)c1CSC1=NCCS1,-79.8*
CC(C)(C)C(=O)Nc1nc(-c2ccccc2)ns1,-145.6*
CCN(CC)CCNC(=O)c1ccc2c(=O)n(CCc3ccccc3)c(=O)[nH]c2c1,-108.7*
CC[C@H](CO)Nc1nc(Nc2cccc(Cl)c2)c2ncn(C(C)C)c2n1,57.0
COc1ccccc1NC(=O)N(Cc1ccco1)Cc1cc2ccc(C)c(C)c2[nH]c1=O,50.8
Cc1cc(N2CCN(Cc3cn(C)nc3-c3ccccc3F)CC2)cc(C)n1,90.9
N/C(=N\OC(=O)CCC1CCCC1)c1ccccc1,-126.2*
c1ccc2nc(-c3nccs3)ccc2c1,-126.1*
CCN(CC)CCNC(=O)c1ccc2c(c1NCCO)C(=O)c1ccccc1C2=O,95.6
Cc1cccc(NC(=O)c2cc(-c3cc(C)ccc3O)n[nH]2)c1,-226.9*
COc1ccc(C(=O)NCCSc2ccccc2)cc1OC,-129.2*
Cc1ccc(OCC(=O)NCc2ccccn2)c(Br)c1,-104.0*
Nc1nc(-c2ccc(Br)cc2)cs1,-98.8*
